Experimental data from publication PMC6212790, “How bacterial xenogeneic silencer rok distinguishes foreign from self DNA in its resident genome”.
Over roughly 33,000 sequences, “e-score” has its median near -0.037; the highest 2% begin near 0.34. What follows is part of a selection rich in the highest values, with near analogues and random picks from the rest.

target: T1, GST-Rok (full length) (Bacillus subtilis subsp. subtilis str. …, UniProt O34857 1-191); assay: protein binding microarray; Rok is a gene silencer of Bacillus subtilis; high values mean tight binding; conditions: protein: recombinant; tags: GST (pTH5325, pDEST15-Magic modified); dsDNA, one strand shown
T1 sequence: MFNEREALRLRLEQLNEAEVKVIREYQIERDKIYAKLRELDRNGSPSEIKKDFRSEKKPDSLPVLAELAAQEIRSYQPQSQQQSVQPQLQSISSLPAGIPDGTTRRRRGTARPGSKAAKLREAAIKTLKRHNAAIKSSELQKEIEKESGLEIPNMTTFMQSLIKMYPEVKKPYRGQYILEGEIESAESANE
In short: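 Each has a 25-mer constant primer and a 35-mer variable part from a de Bruijn sequence of order 10, covering every non-palindromic 8-mer at least 32 times (palindromic 16). Preference for each 8-mer is given as a rank-based, unitless enrichment score (E-score). Its range runs from 0.5 (most favored) to −0.5 (most disfavored).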

| Sequence | binding signal |
| --- | --- |
| GAGCGAGA | -0.17 E-score |
| AACTAAAC | 0.138 E-score |
| GTTTCCAA | 0.0167 E-score |
| CCGCTCAG | -0.0853 E-score |
| ACATACTG | 0.141 E-score |
| AAGGTAGA | 0.288 E-score |
| TATTAATA | 0.368 E-score |
| ATTCTACC | 0.442 E-score |
| CTAACGAG | 0.0146 E-score |
| GTTTAGTA | 0.272 E-score |
| TCGAAGCA | -0.0477 E-score |
| AAGCCGAA | 0.00167 E-score |
| ATATTTGC | 0.285 E-score |
| CGCCCTTA | -0.158 E-score |
| TAGTAGAA | 0.439 E-score |
| CGTAGTAG | 0.204 E-score |
| TGAACTAA | 0.0469 E-score |
| ACTACCAC | 0.347 E-score |
| AACCGGTA | 0.274 E-score |
| AGGGTACG | -0.168 E-score |
| ACTACTGG | 0.224 E-score |
| AATAGAAT | 0.329 E-score |
| ATTAACAG | 0.0334 E-score |
| ATACTTAA | 0.0668 E-score |
| AGTTCTAC | 0.383 E-score |

| Sequence | binding signal |
| --- | --- |
| GAACTTCA | 0.0379 E-score |
| ATACTGTC | 0.0898 E-score |
| CTCTAGTA | 0.119 E-score |
| AGTAGGTG | 0.174 E-score |
| CGTGCGAG | -0.181 E-score |
| AACTAGTG | 0.39 E-score |
| CTCTACTA | 0.216 E-score |
| GCGCTTCA | -0.0884 E-score |
| TATACACA | 0.2 E-score |
| ATGTATAA | 0.385 E-score |
| TAGAAATA | 0.409 E-score |
| GCTGTGAC | -0.0172 E-score |
| AGAGTCGA | -0.0761 E-score |
| AGATAGAT | 0.386 E-score |
| AGTTCTAA | 0.15 E-score |
| ATTATAGA | 0.353 E-score |
| ATACTATC | 0.378 E-score |
| AAAGAAAG | 0.132 E-score |
| AGTAATTG | 0.29 E-score |
| CCTACTTC | 0.211 E-score |
| CCCGACGA | -0.104 E-score |
| CCATGCTA | 0.073 E-score |
| CAATTATA | 0.363 E-score |
| AGCTACCG | 0.309 E-score |
| GAATATAC | 0.306 E-score |

| Sequence | binding signal |
| --- | --- |
| CTCTATCA | -0.0321 E-score |
| AAATTAAA | 0.166 E-score |
| ATGAATCC | 0.0418 E-score |
| AACTACAG | 0.337 E-score |
| GACGATGA | -0.103 E-score |
| GTACTTAA | 0.275 E-score |
| ACCGAGCA | -0.0882 E-score |
| CGATATAG | 0.191 E-score |
| GGTATATA | 0.386 E-score |
| AAAGTACA | 0.364 E-score |
| TGAACCCA | -0.0568 E-score |
| ACCATGCG | -0.0629 E-score |
| CGCTATCA | 0.0965 E-score |
| CAATTCTA | 0.278 E-score |
| ATCGATAA | 0.332 E-score |
| AGATTACG | 0.17 E-score |
| CAAGTCAA | 0.171 E-score |
| ATGCGAGA | 0.00939 E-score |
| CACTTTAG | -0.146 E-score |
| TGGTATAA | 0.349 E-score |
| AGTACGAT | 0.134 E-score |
| ACCGGCCG | -0.0951 E-score |
| AATATATC | 0.412 E-score |
| CTGGCTCA | 0.0475 E-score |
| AACCATCC | -0.0159 E-score |

| Sequence | binding signal |
| --- | --- |
| ACAACTAG | 0.351 E-score |
| GAAATATA | 0.283 E-score |
| AAGTGAGC | -0.093 E-score |
| GTGACAAC | -0.0442 E-score |
| AGTAACTC | 0.0592 E-score |
| CGCAAGCC | -0.112 E-score |
| AAATCTAA | 0.157 E-score |
| CAGTACTA | 0.279 E-score |
| AATAATAG | 0.388 E-score |
| ACGCTTGC | -0.1 E-score |
| ATAGCTAT | 0.373 E-score |
| AGTCAAAA | 0.108 E-score |
| ACCGGCAG | -0.0541 E-score |
| AAATTTAC | 0.336 E-score |
| ATACGTAA | 0.323 E-score |
| CGCCCTAC | -0.152 E-score |
| AATGTATG | 0.272 E-score |
| CAATATCA | 0.183 E-score |
| ACGCCGAC | -0.196 E-score |
| GAATGGGA | -0.15 E-score |
| GATAGATA | 0.368 E-score |
| GATGGAGA | -0.0862 E-score |
| CAAGCGTA | -0.175 E-score |
| AAAATAGA | 0.325 E-score |
| ATCCTTCC | -0.158 E-score |

| Sequence | binding signal |
| --- | --- |
| GTAACTAC | 0.394 E-score |
| AGTCGGAC | -0.171 E-score |
| CGTAGGCC | -0.17 E-score |
| CGCATCGC | -0.115 E-score |
| CTGTATAA | 0.265 E-score |
| AAATACAT | 0.348 E-score |
| ACAAGTAA | 0.185 E-score |
| AGATGAAC | 0.165 E-score |
| CAAACTTA | 0.162 E-score |
| AATACATG | 0.108 E-score |
| AAATACTC | 0.227 E-score |
| ATGATAGA | 0.342 E-score |
| CTTAGGTC | 0.00712 E-score |
| CGCATTCC | -0.192 E-score |
| CGAGATAG | 0.0866 E-score |
| CGGCTATC | -0.0522 E-score |
| ATATACAC | 0.339 E-score |
| ACAGGTCT | -0.119 E-score |
| ATTAAGTA | 0.347 E-score |
| AGTACTGG | 0.156 E-score |
| AATCGGAA | 0.0335 E-score |
| CAATAATC | 0.0735 E-score |
| AAAGAATA | 0.138 E-score |
| GAACCAGC | -0.148 E-score |
| ATCTAATA | 0.313 E-score |

| Sequence | binding signal |
| --- | --- |
| AAATATTC | 0.251 E-score |
| CAATTACA | 0.189 E-score |
| ATAGTCTG | 0.347 E-score |
| ATACTAGA | 0.349 E-score |
| AACTATTA | 0.431 E-score |
| AAATGCTC | -0.142 E-score |
| CTTATATA | 0.253 E-score |
| AGTATCTA | 0.343 E-score |
| CCGTACAA | 0.188 E-score |
| AGCCTTAG | -0.181 E-score |
| ATATTATG | 0.111 E-score |
| CTTACTAC | 0.169 E-score |
| GATCTATA | 0.307 E-score |
| ACTAAATG | 0.277 E-score |
| CTCGCGAG | -0.0252 E-score |
| CTGTTATA | 0.308 E-score |
| ATTAATAA | 0.182 E-score |
| TCGAGAAA | 0.135 E-score |
| AAGGTTGT | -0.00326 E-score |
| GATTTCGA | 0.183 E-score |
| AGTTAAAA | 0.197 E-score |
| CTATAATA | 0.355 E-score |
| AATAGGAG | 0.0707 E-score |
| ATTAATAC | 0.353 E-score |
| AGCGTCTA | 0.0457 E-score |

| Sequence | binding signal |
| --- | --- |
| CATTACCG | 0.00887 E-score |
| TATATCGA | 0.304 E-score |
| GATTTTAC | 0.18 E-score |
| CTTATATC | 0.141 E-score |
| CTAAATTA | 0.252 E-score |
| CTAACGCA | 0.101 E-score |
| ATAAATTA | 0.347 E-score |
| AAGCTATA | 0.231 E-score |
| CTATCCTA | 0.0781 E-score |
| ACCTACTG | 0.295 E-score |
| ATACTAGC | 0.321 E-score |
| ATTTCTAG | 0.333 E-score |
| GAACACCA | -0.0539 E-score |
| AATGGGAG | -0.0919 E-score |
| AACTTATC | 0.134 E-score |
| GTCTGGCA | -0.182 E-score |
| AAATATAT | 0.429 E-score |
| CATATGGA | -0.0847 E-score |
| GGAGGAAA | -0.0576 E-score |
| GCTCCTAC | -0.158 E-score |
| GGTATAGA | 0.222 E-score |
| ATATTCTC | 0.277 E-score |
